Experimental data published in ChEMBL document CHEMBL3988442, “University of Dundee, Small-Polar-MMV Screening Library” (2021).
For some assays here: Potency and affinity values are given separately.

Assays:
Design in all cases: scale not given: direction of the effect not stated beside the values
[1] = biological target: Protein translocase subunit SecA (Escherichia coli (strain K12)) (UniProt P10408); test: Assay to Identify E. coli SecA ATPase Inhibitors; assay type: functional; conditions: 30 µM
Sequence of Protein translocase subunit SecA (Escherichia coli (strain K12)) (P10408 whole entry): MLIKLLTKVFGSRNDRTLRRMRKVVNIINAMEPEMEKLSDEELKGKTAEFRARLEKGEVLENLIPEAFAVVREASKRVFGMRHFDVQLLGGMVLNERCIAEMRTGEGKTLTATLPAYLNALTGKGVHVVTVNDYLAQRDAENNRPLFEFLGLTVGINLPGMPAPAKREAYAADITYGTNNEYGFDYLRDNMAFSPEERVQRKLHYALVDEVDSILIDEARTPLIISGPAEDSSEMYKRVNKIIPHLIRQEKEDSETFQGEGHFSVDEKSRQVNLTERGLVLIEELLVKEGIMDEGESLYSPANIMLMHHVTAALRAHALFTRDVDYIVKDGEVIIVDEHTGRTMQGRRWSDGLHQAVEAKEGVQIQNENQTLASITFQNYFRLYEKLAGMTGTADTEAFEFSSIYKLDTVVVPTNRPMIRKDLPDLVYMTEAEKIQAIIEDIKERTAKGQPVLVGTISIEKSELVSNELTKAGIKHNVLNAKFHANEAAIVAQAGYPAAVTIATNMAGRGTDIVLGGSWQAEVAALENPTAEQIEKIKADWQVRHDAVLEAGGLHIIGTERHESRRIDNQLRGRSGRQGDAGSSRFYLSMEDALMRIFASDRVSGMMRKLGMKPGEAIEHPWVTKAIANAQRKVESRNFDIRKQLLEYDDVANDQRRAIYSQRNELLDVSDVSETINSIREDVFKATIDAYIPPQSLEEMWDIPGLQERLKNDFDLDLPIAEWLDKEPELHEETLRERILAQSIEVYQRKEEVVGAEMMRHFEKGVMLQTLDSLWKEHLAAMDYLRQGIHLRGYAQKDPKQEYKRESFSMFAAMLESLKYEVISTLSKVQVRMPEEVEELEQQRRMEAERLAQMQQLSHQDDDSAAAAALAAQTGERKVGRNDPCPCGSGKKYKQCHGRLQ

[2] = biological target: T1, Ubiquitin-activating enzyme e1, putative (Leishmania donovani (strain BPK282A1)) (UniProt E9BSI1); test: Leishmania donovani Ubiquitin Activating Enzyme (LdE1); assay type: functional; conditions: 30 µM
T1 sequence (whole entry): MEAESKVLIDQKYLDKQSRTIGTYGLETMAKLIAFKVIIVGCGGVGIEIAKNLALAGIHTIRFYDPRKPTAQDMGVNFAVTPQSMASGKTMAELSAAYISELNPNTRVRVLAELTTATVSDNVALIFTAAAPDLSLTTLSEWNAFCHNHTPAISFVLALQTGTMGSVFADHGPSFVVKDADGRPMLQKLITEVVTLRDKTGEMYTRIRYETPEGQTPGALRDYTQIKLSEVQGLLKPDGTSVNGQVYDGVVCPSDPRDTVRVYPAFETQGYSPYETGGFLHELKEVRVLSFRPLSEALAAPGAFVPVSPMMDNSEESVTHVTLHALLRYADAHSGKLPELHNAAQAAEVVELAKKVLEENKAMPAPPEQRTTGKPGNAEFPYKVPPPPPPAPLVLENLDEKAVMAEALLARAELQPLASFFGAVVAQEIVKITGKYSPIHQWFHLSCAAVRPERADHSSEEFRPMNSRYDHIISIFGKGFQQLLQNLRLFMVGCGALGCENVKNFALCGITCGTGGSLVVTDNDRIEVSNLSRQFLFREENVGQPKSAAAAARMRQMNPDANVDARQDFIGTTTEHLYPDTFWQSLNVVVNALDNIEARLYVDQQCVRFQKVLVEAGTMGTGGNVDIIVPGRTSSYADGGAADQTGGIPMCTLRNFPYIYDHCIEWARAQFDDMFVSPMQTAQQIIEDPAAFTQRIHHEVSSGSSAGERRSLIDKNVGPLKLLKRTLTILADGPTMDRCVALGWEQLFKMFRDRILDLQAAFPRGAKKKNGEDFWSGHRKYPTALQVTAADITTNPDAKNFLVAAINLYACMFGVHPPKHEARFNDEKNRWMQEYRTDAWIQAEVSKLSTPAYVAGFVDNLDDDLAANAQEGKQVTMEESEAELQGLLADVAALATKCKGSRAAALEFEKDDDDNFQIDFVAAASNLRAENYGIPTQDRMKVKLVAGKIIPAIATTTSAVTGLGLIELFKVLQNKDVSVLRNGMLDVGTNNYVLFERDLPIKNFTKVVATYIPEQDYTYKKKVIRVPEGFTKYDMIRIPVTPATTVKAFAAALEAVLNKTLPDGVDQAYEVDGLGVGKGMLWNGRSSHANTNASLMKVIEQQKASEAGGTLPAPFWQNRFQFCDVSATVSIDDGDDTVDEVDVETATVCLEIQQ

[3] = biological target: AMP-activated protein kinase, AMPK (Homo sapiens) (UniProt P54646+O43741+P54619+Q9UGJ0+Q9Y478+Q13131+Q9UGI9); test: AMP-dependent Kinase enzyme assay. An in vitro enzyme assay that detects ADP turnover that is directly proportional to AMPK activity. This uses naive AMPK that is activated during the assay with MK-8722; assay type: functional; conditions: 30 µM
[4] = biological target: Sialic acid-binding Ig-like lectin 9 (Homo sapiens) (UniProt Q9Y336); test: Hs-Siglec9 ALPHAscreen SOP 20170721; conditions: 10 µM
Sequence of Sialic acid-binding Ig-like lectin 9 (Homo sapiens) (Q9Y336 whole entry): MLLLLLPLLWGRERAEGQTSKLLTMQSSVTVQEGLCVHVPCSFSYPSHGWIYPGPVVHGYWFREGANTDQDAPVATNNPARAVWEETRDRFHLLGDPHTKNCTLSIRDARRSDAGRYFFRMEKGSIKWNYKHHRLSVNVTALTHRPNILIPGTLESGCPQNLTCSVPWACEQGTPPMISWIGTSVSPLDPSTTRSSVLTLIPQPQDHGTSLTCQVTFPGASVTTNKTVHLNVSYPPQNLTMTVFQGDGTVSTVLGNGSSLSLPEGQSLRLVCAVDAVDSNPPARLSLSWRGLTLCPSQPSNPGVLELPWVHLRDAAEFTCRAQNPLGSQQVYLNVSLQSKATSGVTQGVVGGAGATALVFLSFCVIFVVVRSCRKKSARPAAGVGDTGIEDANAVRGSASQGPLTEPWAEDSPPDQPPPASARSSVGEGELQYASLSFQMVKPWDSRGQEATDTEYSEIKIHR

[5] = test system: Trypanosoma cruzi; test: Trypanosoma cruzi phosphomannomutase and mannose-1-phosphate guanylyltransferase assay; assay type: functional; conditions: 10 µM
[6] = biological target: T2, Arginase-2, mitochondrial (Homo sapiens) (UniProt P78540); test: in vitro enzyme assay to detect the production of urea directly proportional to the activity of Arginase II; assay type: functional; conditions: 33.3 µM; further: in the data most compounds retested in dose-response had high values
T2 sequence (whole entry): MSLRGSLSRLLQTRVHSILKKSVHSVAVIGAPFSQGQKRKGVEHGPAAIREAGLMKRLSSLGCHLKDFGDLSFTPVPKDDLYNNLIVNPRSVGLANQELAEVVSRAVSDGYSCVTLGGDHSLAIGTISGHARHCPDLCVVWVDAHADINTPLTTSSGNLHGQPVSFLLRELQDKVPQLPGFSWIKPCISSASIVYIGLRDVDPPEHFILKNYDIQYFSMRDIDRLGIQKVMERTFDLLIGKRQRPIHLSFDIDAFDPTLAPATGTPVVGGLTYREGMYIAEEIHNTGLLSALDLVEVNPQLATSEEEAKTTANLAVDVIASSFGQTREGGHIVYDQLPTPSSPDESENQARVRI

[7] = biological target: T3, Proteasome subunit beta (Trypanosoma cruzi) (UniProt O96673); test: Trypanosoma cruzi proteasome chymotrypsin-like activity (TcProtChymo) assay.; further: in the data most compounds retested in dose-response had high values; assay type: functional; conditions: 9.37 µM
T3 sequence (whole entry): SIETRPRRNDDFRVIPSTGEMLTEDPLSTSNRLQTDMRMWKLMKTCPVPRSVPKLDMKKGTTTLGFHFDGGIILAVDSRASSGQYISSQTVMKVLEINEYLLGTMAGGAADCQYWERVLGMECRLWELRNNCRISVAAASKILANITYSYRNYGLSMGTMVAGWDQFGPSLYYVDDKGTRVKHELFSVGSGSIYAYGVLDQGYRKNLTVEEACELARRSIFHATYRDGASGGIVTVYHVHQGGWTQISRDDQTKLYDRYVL

[8] = species on record: Homo sapiens; test: To identify inhibition of the IFN signalling (Jak-Stat) pathway via expression of an eGFP reporter gene under the control of an IFN-stimulated response element (ISRE) containing MxA promoter.; assay type: functional; conditions: 30 µM
[9] = biological target: T4, Tyrosyl-tRNA synthetase, putative (Trypanosoma cruzi (strain CL Brener)) (UniProt Q4DSP6); test: Trypanosoma cruzi tyrosyl tRNA synthetase (TcYRS) _High Tyrosine SOP; assay type: functional; conditions: 30 µM; further: in the data most compounds retested in dose-response had high values
T4 sequence (whole entry): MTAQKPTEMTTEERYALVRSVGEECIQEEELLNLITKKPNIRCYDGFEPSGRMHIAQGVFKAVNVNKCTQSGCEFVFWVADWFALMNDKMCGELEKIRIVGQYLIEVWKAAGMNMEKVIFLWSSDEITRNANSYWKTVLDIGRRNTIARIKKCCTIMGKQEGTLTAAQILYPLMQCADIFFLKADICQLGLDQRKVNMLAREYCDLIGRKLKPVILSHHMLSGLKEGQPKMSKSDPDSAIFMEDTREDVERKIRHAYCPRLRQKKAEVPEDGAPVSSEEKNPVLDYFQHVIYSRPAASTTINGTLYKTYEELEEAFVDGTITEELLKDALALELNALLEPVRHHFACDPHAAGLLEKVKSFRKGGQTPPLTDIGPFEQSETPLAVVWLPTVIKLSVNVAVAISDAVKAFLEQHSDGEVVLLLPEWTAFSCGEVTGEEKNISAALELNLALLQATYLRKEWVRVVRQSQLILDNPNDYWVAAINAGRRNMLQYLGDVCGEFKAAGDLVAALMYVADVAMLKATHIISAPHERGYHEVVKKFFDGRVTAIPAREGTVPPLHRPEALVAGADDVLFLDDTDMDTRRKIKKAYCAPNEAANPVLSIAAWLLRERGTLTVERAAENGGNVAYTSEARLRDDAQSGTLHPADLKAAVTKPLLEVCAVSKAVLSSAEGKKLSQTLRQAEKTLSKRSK

[10] = biological target: T4, Tyrosyl-tRNA synthetase, putative (Trypanosoma cruzi (strain CL Brener)); test: Trypanosoma cruzi tyrosyl tRNA synthetase (TcYRS) SOP; assay type: functional; conditions: 30 µM
[11] = biological target: Chromo domain-containing protein 1 (Saccharomyces cerevisiae (strain ATCC 204508 / S288c) (Baker's yeast)) (UniProt P32657); test: ScCHD-1 Enzyme Inhibition Assay; assay type: functional; conditions: 30 µM; further: in the data most compounds retested in dose-response had high values
Sequence of Chromo domain-containing protein 1 (Saccharomyces cerevisiae (strain ATCC 204508 / S288c) (Baker's yeast)) (P32657 whole entry, the tested form may be a part): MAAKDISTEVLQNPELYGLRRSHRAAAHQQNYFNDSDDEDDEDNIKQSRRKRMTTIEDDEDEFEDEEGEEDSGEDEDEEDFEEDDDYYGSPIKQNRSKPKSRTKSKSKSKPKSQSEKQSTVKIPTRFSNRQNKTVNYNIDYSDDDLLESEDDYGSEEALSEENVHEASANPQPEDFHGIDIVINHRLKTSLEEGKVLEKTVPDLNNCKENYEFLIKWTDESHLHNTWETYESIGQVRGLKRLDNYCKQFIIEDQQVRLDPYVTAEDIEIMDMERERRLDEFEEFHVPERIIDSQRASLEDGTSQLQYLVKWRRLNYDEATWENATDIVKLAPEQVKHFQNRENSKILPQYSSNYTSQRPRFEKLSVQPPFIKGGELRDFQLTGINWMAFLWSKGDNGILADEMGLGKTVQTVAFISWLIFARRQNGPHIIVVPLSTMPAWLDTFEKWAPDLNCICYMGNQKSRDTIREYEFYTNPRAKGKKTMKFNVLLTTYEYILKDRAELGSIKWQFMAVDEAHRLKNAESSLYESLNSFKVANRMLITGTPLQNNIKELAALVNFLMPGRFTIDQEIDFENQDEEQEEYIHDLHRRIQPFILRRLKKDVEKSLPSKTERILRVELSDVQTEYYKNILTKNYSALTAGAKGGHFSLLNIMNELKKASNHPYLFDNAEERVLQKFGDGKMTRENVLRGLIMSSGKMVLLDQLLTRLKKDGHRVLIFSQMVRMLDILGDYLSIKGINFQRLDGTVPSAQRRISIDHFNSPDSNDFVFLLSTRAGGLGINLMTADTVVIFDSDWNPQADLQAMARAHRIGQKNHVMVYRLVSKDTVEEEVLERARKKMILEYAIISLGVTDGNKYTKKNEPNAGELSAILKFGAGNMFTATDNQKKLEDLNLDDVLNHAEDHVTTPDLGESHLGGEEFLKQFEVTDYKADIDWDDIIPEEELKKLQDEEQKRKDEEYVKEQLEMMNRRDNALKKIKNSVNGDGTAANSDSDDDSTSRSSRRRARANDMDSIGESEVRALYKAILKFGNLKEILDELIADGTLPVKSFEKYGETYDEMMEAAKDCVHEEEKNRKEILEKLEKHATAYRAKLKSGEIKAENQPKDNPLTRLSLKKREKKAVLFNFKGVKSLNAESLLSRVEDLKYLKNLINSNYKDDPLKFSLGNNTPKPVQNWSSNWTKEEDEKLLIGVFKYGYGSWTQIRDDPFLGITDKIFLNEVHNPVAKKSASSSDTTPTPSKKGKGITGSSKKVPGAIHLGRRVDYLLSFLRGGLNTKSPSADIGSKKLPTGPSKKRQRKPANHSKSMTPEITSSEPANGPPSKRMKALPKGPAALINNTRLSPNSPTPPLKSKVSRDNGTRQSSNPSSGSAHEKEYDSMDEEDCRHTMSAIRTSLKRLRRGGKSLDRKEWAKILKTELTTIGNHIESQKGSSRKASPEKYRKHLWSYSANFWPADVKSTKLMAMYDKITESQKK

SMILES	Percent Effect [1]	Percent Effect [2]	Percent Effect [3]	Percent Effect [4]	Percent Effect [5]	Percent Effect [6]	Percent Effect [7]	Percent Effect [8]	Percent Effect [9]	Percent Effect [10]	Percent Effect [11]
CN1CCN(c2ncccc2CNc2ncccc2C#N)CC1	-5.21%	8.11%	-1.66%	20.8%	-2.44%	3.72%	3.86%	-10.1%	4.3%	13.6%	-4.55%
CS(=O)(=O)c1ccc(C(O)CN2CCC(c3ccn[nH]3)CC2)cc1 (configuration not stated)	-2.89%	15.2%	-2.45%	-1.3%	-2.17%	4.94%	5.32%	-11.8%	5.42%	16.5%	-6.15%
COc1ccc(C)cc1CN1CCCC1c1noc(C2CC2)n1 (configuration not stated)	-1.46%	-2.7%	-7.59%	-1.73%	5.85%	-9.8%	18.7%	67.4%	9.9%	18.3%	-3.74%
CCCSCC(=O)NS(=O)(=O)c1ccc2c(c1)OCCO2	-2.66%	-2.63%	5.73%	7.23%	1.5%	3.45%	2.34%	-0.713%	1.47%	0%	-4.12%
Cc1cccc(CN2C[C@@H]3COC[C@]3(COc3ccc(C#N)cn3)C2)n1	-2.98%	-8.22%	-1.47%	2.28%	10.1%	-1.2%	3.34%	4.74%	0%	8.64%	-0.121%
O=C1CCCCN1Cc1cccc(NC(=O)N2CCSCC2)c1	-4.11%	9.72%	-6.98%	26%	2.43%	8.83%	12.1%	8.32%	6.32%	12.8%	-6.96%
Cc1cnccc1CN1C[C@@H](O)[C@H](Oc2ccccc2)C1	4.34%	-4.05%	6.12%	0.247%	0.593%	3.02%	3.28%	11.6%	2.15%	-1.3%	-12.9%
Cc1csc2c(=O)n3c(nc12)CCN(C(=O)c1cccnc1)CC3	-2.51%	9.46%	13.3%	-1.07%	4.94%	-1.16%	8.27%	4.21%	4.3%	6.49%	-13%
COCCN(Cc1ccc(F)cc1Cl)C(=O)c1cccc[n+]1[O-]	-4.42%	-1.39%	3.97%	-0.933%	-1.65%	6.18%	12.3%	-7.04%	1.05%	7.69%	-2.92%
CC(NC(=O)NCCn1ccnc1)c1ccc2c(c1)NC(=O)CO2 (configuration not stated)	-4.14%	10.1%	1.48%	0.18%	-7.65%	-1.52%	-0.409%	17.8%	0.493%	13.9%	-1.54%
Cc1ccccc1CNC(=O)CN1CCN(Cc2nccn2C)CC1	-1.84%	21.6%	-6.67%	6.22%	2.74%	-10.8%	18.4%	2.02%	8.37%	25.9%	-9.21%
O=C(Cc1noc2ccccc12)N1CCCC1c1noc(C2CC2)n1 (configuration not stated)	0.239%	-2.7%	-6.79%	3.85%	-4.62%	0%	7.39%	86.2%	2.46%	-6.17%	5.86%
CC(C)(C#N)C(=O)N1CCCC(c2cc(C(F)(F)F)[nH]n2)C1 (configuration not stated)	-6.75%	16.2%	-6.25%	19.3%	3.44%	-2.03%	4.85%	14.8%	2.97%	11%	-8.63%
Cc1cccc(C(=O)NCc2ccc(N3CCCCC3)nc2)n1	-0.795%	13.9%	3.85%	4.23%	-2.97%	-1.5%	11.8%	24.3%	8.33%	15.2%	-1.41%
CCc1nccn1C1CCCN(C(=O)c2ccc3nncn3c2)C1 (configuration not stated)	-5.07%	7.79%	-4.63%	9.34%	5.06%	-1.78%	2.03%	9.22%	6.8%	19.5%	-7.6%
Cc1nccn1CCC1CCCCN1Cc1ccc(N(C)C)nc1 (configuration not stated)	-1.41%	5.33%	-3.72%	-2.2%	-6.91%	4.69%	21.4%	9.79%	0.546%	11.1%	-5.71%
Cc1nc(N(C)C)nc2c1COCC21CCN(C(=O)NC(C)C)C1 (configuration not stated)	-5.29%	0%	-0.0672%	2.32%	2.15%	-2.08%	4.82%	-1.11%	0.99%	18.3%	-4.61%
c1cnc(N2CCOCC3(CCCN(CC4CC4)C3)C2)cn1 (configuration not stated)	-1.84%	5.33%	1.73%	4.28%	-1.74%	-52.5%	6.84%	-10.7%	4.17%	5%	-4.17%
CCN1Cc2c(C(=O)NCC3CC3)ncn2-c2ccccc2S1(=O)=O	3.87%	-5.48%	-3.01%	4.85%	3.37%	-0.399%	16%	-1.54%	0%	18.5%	-2.17%
CCn1ncc2c1CCCC2NCc1cccc2c1OCCO2 (configuration not stated)	-2.98%	-6.33%	6.39%	-0.488%	-0.718%	4.09%	0%	12.6%	0%	2.53%	-17.9%
CCS(=O)(=O)N1CCO[C@H]2[C@H](OCCCn3cccn3)CC[C@@H]21	-0.913%	-2.67%	-2.06%	-3.13%	3.48%	-47.1%	5.3%	-0.821%	-4.17%	7.5%	-1.55%
CC(C)c1ncc2c(n1)CN(Cc1cccc(OCC(N)=O)c1)CC2	-3.71%	10.5%	-32.8%	10.8%	2.44%	4.6%	-1%	-8.11%	8.33%	0%	4.59%
